# Source: PubChem (National Center for Advancing Translational Sciences (NCATS))
# RORgamma inh – qHTS for inhibitors of ROR gamma transcriptional activity; actives 5.4% (n = 310,000); AID 2551, 2010; Drosophila S2 Gal4-RORgamma UAS-luciferase reporter, 20 h; Nuclear receptor ROR-gamma (Mus musculus), P51450; Potency, µM (highest dose often 53.6 µM), hits mostly inhibitors; also: nearly all actives have a fitted effect of over 60% in size
# Target sequence (P51450 whole entry, looked up, the tested form may be a part): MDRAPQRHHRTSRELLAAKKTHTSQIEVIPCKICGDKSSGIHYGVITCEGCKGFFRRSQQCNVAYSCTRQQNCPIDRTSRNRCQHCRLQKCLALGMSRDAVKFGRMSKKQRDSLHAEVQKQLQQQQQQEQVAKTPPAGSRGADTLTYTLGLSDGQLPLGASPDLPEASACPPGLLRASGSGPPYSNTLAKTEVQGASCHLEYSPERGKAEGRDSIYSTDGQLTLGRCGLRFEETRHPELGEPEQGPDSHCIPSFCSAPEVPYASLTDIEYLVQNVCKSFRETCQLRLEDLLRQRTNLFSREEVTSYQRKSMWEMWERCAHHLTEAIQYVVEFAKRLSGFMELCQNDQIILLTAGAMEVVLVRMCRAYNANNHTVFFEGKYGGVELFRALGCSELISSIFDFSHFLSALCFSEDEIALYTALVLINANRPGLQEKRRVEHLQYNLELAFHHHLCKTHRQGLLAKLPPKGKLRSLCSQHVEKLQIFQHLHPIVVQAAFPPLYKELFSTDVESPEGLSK
#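 Compounds are pin-transferred onto Drosophila Schneider cells expressing a copper-inducible Gal4–ROR gamma transactivation domain fusion. After 1 hr, copper sulfate is added to 700 uM final; luciferase is read 20 hr later.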
# DT40 TDP1 no CPT – qHTS for Inhibitors of human tyrosyl-DNA phosphodiesterase 1 (TDP1): qHTS in cells in absence of CPT | DT40 Tdp1-/- hTDP1 cells, no CPT, ATP luminescence, 48 h | AID 686978, 2013 | actives 15% (n = 420,000) | Potency, µM (highest dose often 46.2 µM), usual class: inhibitors; also: nearly all actives have a fitted effect of over 55% in size
#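 Stably hTDP1-transfected Tdp1-null chicken DT40 cells were treated with library compounds minus camptothecin and grown for at least 48 hr at 37 °C, after which cellular ATP was quantified by luminescence.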
# IL-1B inflam inh – qHTS for Inhibitors of Inflammasome Signaling: IL-1-beta AlphaLISA Primary Screen. THP-1 LPS/ATP IL-1B secretion, AlphaLISA, 16 h; active compounds read low. activity change, % at 57.5 µM. actives 4.7% (n = 360,000); in the data active = activity change below about -50%; inconclusive = mostly about -30% to -49%
#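 Secreted IL-1B measured by AlphaLISA bead assay after 16 h compound exposure of THP-1 cells; compounds (final up to 57.5 uM) added 1 h before LPS (250 ng/mL) and ATP (1.25 mM) stimulation; lower signal means less secretion.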
# LDHA inh – qHTS assay for inhibitors of human lactate dehydrogenase | purified LDHA, NADH/diaphorase-resazurin fluorescence; active compounds read low | activity change, % (values are at about 110 or 230 µM) | actives 0.15% (n = 480,000); in the data active = activity change below about -30%; inconclusive = mostly about -25% to -30%
#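 Resorufin fluorescence (ex540/em590), read at 0 and 20 min after diaphorase/resazurin addition, reports the NADH left after a 5 min room-temperature reaction of 2 nM human LDH5 with 0.06 mM NADH and 0.2 mM pyruvate.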
# Gal4-VP16 FLuc – VP16 counterscreen qHTS for inhibitors of ROR gamma transcriptional activity | Drosophila S2 Gal4-VP16 UAS-luciferase, luminescence, 20 h | Potency, µM (series often up to 53.6 µM), usual class: inhibitors | actives 3.5% (n = 310,000) | AID 2546, 2010;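 also: Gal4-VP16 expression switched on by copper sulfate through the metallothionein promoter; nearly all actives have a fitted effect of over 50% in size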
# DT40 TDP1 CPT – qHTS for Inhibitors of human tyrosyl-DNA phosphodiesterase 1 (TDP1): qHTS in cells in presence of CPT. AID 686979, 2013. actives 12% (n = 420,000). Potency, µM (highest dose often 46.2 µM), actives largely listed as inhibitors. chicken DT40 Tdp1-/-;hTDP1 cells + 20 nM CPT, ATP luminescence, 48 h; also: nearly all actives have a fitted effect of over 55% in size
#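 Chicken DT40 Tdp1-/- cells stably complemented with human TDP1 were seeded at 400 cells/well in medium containing 20 nM camptothecin, exposed to pin-transferred compounds, and grown at 37 °C for at least 48 hr. Viability was read as ATP luminescence.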
# Hits are given with their value; 0 = inactive; ? = inconclusive; - = not tested or not shown; ! = repeats disagree; [ ] = remark or other dose. Sampled rows, rich in hits. Any-hit rate of the full collection: about 18%. Unless noted, calls follow the shape of the dose curve; as a rule, active = well fitted curve in the direction sought with a large enough effect; inconclusive = small, poorly fitted or top-dose-only effect, or another doubt; inactive = no such curve, though single readings can be large; an effect the other way counts as inactive or inconclusive.
SMILES,RORgamma inh,DT40 TDP1 no CPT,IL-1B inflam inh,LDHA inh,Gal4-VP16 FLuc,DT40 TDP1 CPT
COc1ccc2[nH]c(C)c(CCNCc3cccnc3)c2c1,-,0,0,0,-,0
CCC[N+]12CCC(CC1)C(=C(c1ccccc1)c1ccccc1)C2,0,20.6µM,0,0,?,14.6µM
CCc1nc2ccc(C(=O)N3CCN(C(=O)c4ccco4)CC3)cn2c1N(C)Cc1ccc(OC)cc1,-,?,0,0,-,?
COc1ccc(-c2nc3ccccc3c(=O)n2-c2cccnc2)cc1,0,0,0,0,0,?
CC(C)[N+](C)(CCC(C(N)=O)(c1ccccc1)c1ccccc1)C(C)C,0,9.2µM!,0,0,0,7.3µM!
CCC1(O)CCC2C3CCC4=CC(=O)CCC4C3CCC21CC (stereo unspecified),-,20.6µM,0,0,-,23.1µM
CN[C@H](C)CCC=C(C)C,0,?,-,0,0,?
O=c1c2ccccc2nc(-c2ccccc2Cl)n1-c1cccc(O)c1,0,?,0,0,0,21µM
CC(C)(C)c1cc([N+](=O)[O-])cc(C(C)(C)C)c1O,14.1µM,5.17µM,0,0,4.47µM,10.3µM
CNc1ccc2oc(C[C@H]3O[C@]4(CC[C@H]3C)O[C@H]([C@H](C)C(=O)c3ccc[nH]3)[C@H](C)C[C@H]4C)nc2c1C(=O)O,?,1.1µM,-,-,0,1.5µM
COC(=O)[C@@H]1C[C@H](OC(C)=O)C(=O)[C@H]2[C@@]1(C)CC[C@H]1C(=O)O[C@H](c3ccoc3)C[C@]21C,0,-,-,-,0,-
O=C(Nc1cccc(Cl)c1)c1cnc2sc(N3CCCC3)nn2c1=O,-,?,-,0,-,?
O=C1NC(=O)N(Cc2ccccc2)C(=O)C1Cc1ccccc1 (stereo unspecified),-,8.2µM,0,0,-,0
CC(C)CCCC(C)C1CCC2C3CC(=O)[C@H]4CC(O)CC[C@]4(C)C3CC[C@@]12C (stereo partly specified),0,?,-,-,0,?
CN1CCC2(CC1)N=C(c1ccc(F)cc1)C(=S)N2,12.6µM,0,0,0,0,0
O=C(O)CCCCNCc1ccc(C(=O)O)cc1,-,-,-,0,-,-
CCOP(=O)(OCC)C(NC(=O)c1ccccc1)=C(Cl)Cl,0,0,0,0,0,0
COc1c(C)cc(C(=O)C2CCCN(Cc3cccc(O)c3)C2)cc1C (stereo unspecified),0,?,0,0,0,?
CCCCOc1ccc(CCN)cc1Cl,0,2.06µM,-68.8,0,0,2.31µM
COC(=O)C1=C(c2ccc(OC(F)(F)F)cc2)C[C@@H]2CC[C@H]1N2C(=O)NCc1cccc2ccccc12,-,?,-71,0,-,?
CCOc1ccccc1N(CC(=O)NCCc1ccc(OC)cc1)S(=O)(=O)c1ccc(C)cc1,-,8.2µM,0,0,-,10µM
COc1ccc(NC(=O)CSc2nc(-c3ccco3)cc(C(F)(F)F)n2)cc1OC,-,0.92µM,-,0,-,1.46µM
N#Cc1cccc(NC(=O)N2CC[C@@]3(CCCN(C(=O)Oc4ccccc4)C3)C2)c1,0,?,-,-,0,0
CC(=O)O[C@@]12CO[C@@H]1C[C@H](O)[C@@]1(C)C(=O)[C@H](O)C3=C(C)[C@@H](O)C[C@@](O)([C@@H](OC(=O)c4ccccc4)C12)C3(C)C (stereo partly specified),0,9.2µM,0,0,0,9.2µM
CC/C(=N\NC(=O)c1ccccc1)c1c(O)n(C2CCCCC2)c(=O)[nH]c1=O,14.1µM,0,0,0,?,0
SMILES,RORgamma inh,DT40 TDP1 no CPT,IL-1B inflam inh,LDHA inh,Gal4-VP16 FLuc,DT40 TDP1 CPT
CCCCOP(=O)(c1ccc(N(C)C)cc1)C(Nc1ccccc1)c1ccccc1 (stereo unspecified),?,21µM,-96,0,0,15µM
CCN(CC)CCNC(=O)c1c(C)[nH]c(/C=C2\C(=O)Nc3ccc(F)cc32)c1C,0[10 µM],3.76µM,-,-,0,4.22µM
COC(=O)c1ccccc1NC(=O)CN1C(=O)CN=C(c2ccccc2Cl)c2cc(Cl)ccc21,-,-,-,0,-,-
O=C1CC(N2CC2)C(=O)N1c1ccccc1 (stereo unspecified),-,0,0,0,-,0
COC(=O)C1=C(c2cc3ccccc3o2)C[C@@H]2CC[C@H]1N2C(=O)NCCO,-,0,0,0,-,0
O=c1c2ccccc2nc(-c2ccccc2)n1-c1nccs1,0,?,0,0,0,0
O=C(Cc1coc(-c2ccccc2)n1)N1CCCC1CN1CCCC1 (stereo unspecified),-,-,-,0,-,-
Clc1cc(CNC2CN3CCC2CC3)cc(Cl)c1OCc1ccccc1 (stereo unspecified),-,-,-,0,-,-
COC(=O)C1=C(c2cccc(Cl)c2)C[C@@H]2CC[C@H]1N2C(=O)N1CCCC1,-,7.31µM,0,0,-,8.2µM
CN(c1ccccc1)P(=O)(N1CC1)N1CC1,-,4.11µM,0,0,-,2.59µM
COc1ccc(-c2nc(SCC(=O)NC(C)CCc3ccccc3)n[nH]2)cc1 (stereo unspecified),-,12µM,-,0,-,12µM
COc1cc2c(c(OC)c1OC)CC(N)CCC2 (stereo unspecified),-,-,-,0,-,-
CNC(=O)[C@@H]1C[C@H]1[C@@H](NP(=O)(c1ccccc1)c1ccccc1)c1ccccc1,?,-,-,-,0,-
C#CC1(O)C=CC2C3CCC4=CC(=O)CCC4C3CCC21CC (stereo unspecified),0,?,0,0,0,?
N#CC(Cl)(Cl)Cl,0,-,-,-,0,-
CCOc1ccccc1N1C(=O)CC(=O)NC1=O,0,0,0,-30.4,0,0
COc1ccc(Cn2c(N)c(C(=O)NCc3ccco3)c3nc4ccccc4nc32)cc1,?,?,?,0,0,?
Cc1ccnc(SCc2nc3ccccc3s2)n1,?,0,0,0,0,0
O=C(Cc1cccc(C(F)(F)F)c1)N1CCN(CC(=O)N2CCCC2)CC1,-,0,0,0,-,0
CCN(CC)CCNC(=O)c1nn(-c2ccc(C)cc2)c(=O)c2c1c1ccccc1n2C,0,21µM,0,0,0,0
O=C(Nc1ccc(Br)cc1)c1cccc(S(=O)(=O)N2CCc3ccccc32)c1,-,16.4µM,-,0,-,23.1µM
CC(C)NC(=O)CN(C)C(=O)c1cn(Cc2ccccc2)c2ccccc12,-,-,-,0,-,-
COc1cccc(CNCCc2ccccc2)c1OC,0,0,0,0,0,0
COC(=O)C1=C(c2ccccc2)C[C@@H]2CC[C@H]1N2C(=O)NCc1ccc(C(F)(F)F)cc1,-,?,0,0,-,?
COC1=C(C)C(=O)C2=C(C1=O)C(CO)N1C(C#N)C3CC4C(C1C2N1CCOC41)N3C (stereo unspecified),-,0.15µM,-103,0,-,0.052µM
COc1ccc(-c2coc3cc(OCC(=O)N4CCN(C)CC4)ccc3c2=O)cc1,-,-,-,0,-,-
COC(=O)[C@@]1(Cc2ccccc2)[C@H]2c3cc(C(=O)N(C)C)n(C)c3C[C@H]2CN1C(=O)c1ccccc1,0,-,-,-,0,-
Cc1ccc2c(c1)cc(C(=O)Nc1ccccc1C)n2C,-,1.16µM,-,?,-,?
Cc1ccc(Cl)cc1N1CCN(C(=O)c2cn(CC(C)C)c(=O)c3c2c2ccccc2n3C)CC1,-,4.6µM,-,0,-,6.5µM
